Assay results published in PubChem BioAssay AID540257 (Southern Research Specialized Biocontainment Screening …, 2011).
In all, about 1,800 compounds went through this assay and about 15 (0.8%) were called active. These entries were drawn from the full list. Potency and affinity values are given separately. Unmarked numbers belong to inactive results. No rule for the calls is given here.

Experiment: antiviral activity against H1N1 influenza, dose response, cell-based, strain KY136 (AID 540257)
Details: H1N1 KY136 influenza antiviral cell assay, % inhibition; series mostly up to 40 µM; inhibition: at the top concentration

SMILES	inhibition [%]
CC(=O)NC(c1ccccc1)c1cc([N+](=O)[O-])c2cccnc2c1O (stereo not drawn)	-0.23
Nc1[nH]c(N=NC(=O)c2ccccc2O)c2ccccc12	-1.36
COc1cc(-c2n[nH]c(=S)n2-c2cccc(C(F)(F)F)c2)cc(OC)c1OC	-0.46
O=C(CCCN1C(=O)/C(=C/c2ccc3c(c2)OCO3)SC1=S)Nc1ccc(C(=O)O)cc1	-1.62
CN1CCN(NC(=O)CN2C(=O)/C(=C/c3ccccc3Cl)SC2=S)CC1	0.15
CCOC(=O)c1ccc(Nc2c(CC)c(C)nc3ncnn23)cc1	-0.18
COc1ccccc1N1CCN(C(=O)CCCn2c(=O)[nH]c3ccsc3c2=O)CC1	-0.55
O=C1CCCC2=C1C1(CCCCC1)N=C(Nc1nc3ccccc3s1)N2	-0.46
O=C(O)c1cccc2c1/C(=N/O)c1ccccc1-2	-1.51
O=C(COC(=O)c1ccc([N+](=O)[O-])cc1)Nc1cccnc1Cl	2.51
C[n+]1c(/C=C/c2ccc(O)cc2)ccc2ccccc21	-0.74
COc1cc(C=NO)nc(-c2ccccn2)c1	-15.2
O=[N+]([O-])c1cccc(C=Nc2cc3c(cc2Br)OCCO3)c1	0.23
CCOc1ccccc1CNC(=O)c1ccc2c(c1)N(CC)CCS2	-6.06
Clc1ccc(-c2nnc(N3CCCC3)nn2)cc1	1.97
CCCS(=O)(=O)n1nc(-c2ccccc2)cc1N	1.16
O=C(Nc1ccc(N2CCOCC2)cc1)Nc1ccc(Cl)c(Cl)c1	-14.1
O=C1CC(c2ccccc2)Cc2nc(NCc3ccco3)ncc21 (stereo not drawn)	13.9
Nc1nc(Nc2ccccc2)nc(NCc2ccco2)c1[N+](=O)[O-]	-3.58
C=CC[n+]1c(/C=C2\C=Cc3cc(C)ccc3N2CC)ccc2ccccc21	-1.51
O=C1C(=C(c2ccccc2)c2ccccc2)Nc2ccccc21	4.26
O=C(CN1CCN(S(=O)(=O)c2ccccc2)CC1)Nc1ccc(N2CCOCC2)cc1	0.12
O=S(=O)(c1cccs1)N1CCN(CC(O)COc2cc(Cl)ccc2Cl)CC1 (stereo not drawn)	-12.7
O=C(CCc1ccccc1)Nc1cc2c(cc1Cl)OCCO2	3.94

SMILES	inhibition [%]
O=C(COC(=O)[C@H](Cc1c[nH]c2ccccc12)NC(=O)c1cccs1)NCc1ccccc1	4.26
O=C(Nc1ccccc1C(=O)NCc1cccnc1)c1ccc(Cl)cc1Cl	-1.04
c1ccc(Cn2nnc3c(N4CCCCCC4)ncnc32)cc1	0
CCOC(=O)N1CCN(c2cc(=O)n(-c3ccc(C)cc3)c(=O)[nH]2)CC1	0.45
O=C1C(Nc2ccc(O)cc2)=C/C(=N/S(=O)(=O)c2cccs2)c2ccccc21	-5.8
O=C(NC(=S)NNC(=O)c1cnccn1)c1ccc(Cl)cc1	-2.73
O=C1CSC(=S)N1N=Cc1ccccc1O	-1.49
O=C(Nc1cccc(Cl)c1)c1cc(N=Nc2ccc([N+](=O)[O-])cc2Cl)ccc1O	-2.11
CC(=O)N1CCC(N(CCCOC(C)C)C(=O)Nc2ccc(Cl)cc2)CC1	0.58
CCOC(=O)c1c(C2CC2)csc1NC(=O)COC(=O)c1ccc[n+]([O-])c1	-0.55
COCc1cc(=O)[nH]c(Nc2nc3ccccc3o2)n1	0.12
O=[N+]([O-])c1ccc(O)c(/C=N/Nc2nn[nH]n2)c1	-2.43
Cc1ccc(C(=O)Nc2nc(-c3ccccn3)cs2)o1	-1.74
COc1ccc(CC(=O)N2N=C(C)CC2(O)c2cccnc2)cc1OC (stereo not drawn)	0.64
CCOc1ccc(OCCOCCn2ccnc2)cc1	1.34
Cc1ccc(S(=O)(=O)N2CCN(C(=O)c3ccc(N4CCCC4)c([N+](=O)[O-])c3)CC2)cc1	-1.55
COc1ccc(CNC(=O)Cn2ccc([N+](=O)[O-])n2)cc1OC	1.93
CCN(C(C)=O)c1cnc(C=NNC(N)=S)c2ccccc12	-5.03
Cc1cc2ncn(C(=O)c3c(-c4ccccc4Cl)noc3C)c2cc1C	0.59
Oc1c(C(Nc2ccccn2)c2ccccn2)ccc2cccnc12 (stereo not drawn)	-3.95
COc1ccc(N2CCN(CCNC(=O)Nc3ccc([N+](=O)[O-])cc3OC)CC2)cc1	-2.3
CCOc1ccc(N=Cc2c(O)cc(C)oc2=O)cc1	-0.39
CN(C)c1ccc(N=Nc2ccccc2C(=O)OCC(=O)N(C)c2ccccc2)cc1	1.62
NC(=O)NC(=O)CC1S/C(=N/N=C2\CSC(=O)N2)NC1=O (stereo not drawn)	0.45

SMILES	inhibition [%]
CC(=O)Oc1ccc(NC(=O)Cc2ccccc2)cc1	-0.12
COc1ccc2cc3c(N)nn(C(=O)Cc4ccccc4OC)c3nc2c1	-1.82
CN(C)c1ccc(CN2CC=C(c3ccc(F)cc3)CC2)cc1	-1.04
CC(NS(C)(=O)=O)C(c1cccs1)N1CCN(c2ccccc2)CC1 (stereo not drawn)	0.3
O=C(N/N=C/c1ccco1)Nc1ccccc1	0.15
Cc1ccccc1NC(=S)N/N=C/c1ccc(O)cc1O	-5.22
COc1ccc(C2C3=C(CC(C)(C)CC3=O)Oc3ncn(Cc4ccco4)c(=N)c32)cc1 (stereo not drawn)	2.82
Cc1ccccc1CNC(=O)CCC(=O)N1CCOc2ccc(Cl)cc21	1.35
CCC(C)NC(=O)CN1C(=O)COc2ccc(S(=O)(=O)N3CCOCC3)cc21 (stereo not drawn)	0.81
CS(=O)(=O)N1CCC(Oc2cccc(C(=O)NCCCC3CCCC3)c2)CC1	-2.3
CC(/C=C/c1ccccc1)=N\NC(=O)Cn1nc(C)cc1C	0
O=C(Cn1c(=O)c(C(F)(F)F)nc2ccccc21)N1CCC2(CC1)OCCO2	1.56
Cc1cccn2c(=O)c(C=C(C#N)C#N)c(N3CCN(c4ccccc4)CC3)nc12	0.28
CCCCN1C(=O)NC2NC(=O)NC21 (stereo not drawn)	-2.02
CC(C)C(C(=O)Nc1ccccc1F)N1C(=O)c2ccccc2C1=O (stereo not drawn)	0.58
O=C(Nc1ccccc1)c1ccc[n+](Cc2ccc([N+](=O)[O-])cc2)c1	2.67
O=C1C(NS(=O)(=O)c2cccs2)=C(N2CCN(c3ccccc3)CC2)C(=O)c2ccccc21	-2.3
Fc1cccc(Nc2ncnc3c2cnn3-c2ccccc2)c1	-16
O=C1c2ccccc2C(=O)c2c1cccc2N1CCOCC1	-0.45
O=C(N/N=C/C1C(=O)NC(=S)N(c2ccccc2)C1=O)c1cc(Br)c(O)c(Br)c1 (stereo not drawn)	-1.19
CCOC(=O)c1sc(NC(=O)c2ccc3ncsc3c2)nc1C	4.13
O=[N+]([O-])c1cc(Br)c2nsnc2c1N1CCOCC1	4.84
CCOC(=O)CC(NS(=O)(=O)c1ccc(NC(C)=O)cc1)c1ccc(OCC)cc1 (stereo not drawn)	2.13
CN(C)c1ccc(C=c2c3ccccc3n3c2c2c([n+]3C)CCCC2)cc1	-4.87

SMILES	inhibition [%]
O=C(NC1CC1)C(=O)c1c(-c2ccccc2)[nH]c2ccccc12	10.5
Cc1nn(Cc2ccccc2)c(C)c1N	0.83
S=c1sscc1-c1ccccc1	-0.7
COc1ccc(/C=C/C(=O)OCC(=O)NCCc2ccccc2)c(OC)c1	1.74
COc1ccc(S(=O)(=O)N2CCOCC2)cc1NC(=O)CN1CCN(C)CC1	1.93
COc1ccc(CSC2=NCCN2)cc1Cl	4.9
C=CCn1c(N)c(C(=O)NCCC2=CCCCC2)sc1=S	0.45
O=C(CN1C(=O)c2cccc3cccc(c23)C1=O)N1CCN(Cc2ccc3c(c2)OCO3)CC1	0.12
CCCn1nc([N+](=O)[O-])c(C(C#N)c2nc3ccccc3s2)c(Cl)c1=O (stereo not drawn)	-5.69
Cc1c(N2C(=O)/C(=C/c3ccccc3)SC2=S)c(=O)n(-c2ccccc2)n1C	0.64
O=C(NCCN1CCOCC1)c1cc2sccc2n1Cc1ccc(Cl)cc1	-1.06
CCOC(=O)CCSCC(=O)Nc1nnc(C)s1	-0.12
O=C(CSc1ccccc1)Nc1nnc(/C=C/c2ccccc2)s1	-1.63
Cc1nc(CNS(=O)(=O)c2ccc3ccccc3c2)cs1	1.86
CCc1nccn1C(=O)c1cnn2c(C(F)F)cc(-c3ccc(C)cc3)nc12	-2.08
Cc1c(N/N=C(\C#N)C(=O)c2ccccc2)c(=O)n(-c2ccccc2)n1C	-2.12
COc1ccc2sc(NC(=O)c3ccco3)nc2c1	0.7
CCCc1ccc2oc(C(=O)NCc3nnc(C)o3)c(C)c2c1	-4.06
O=C(N/N=C/c1cc(Br)c(O)c(Br)c1O)c1cccnc1	-4.64
CCn1c(C(C)NC(=O)c2cccc(C)c2)nc2ccccc21 (stereo not drawn)	2.67
COc1ccc(C(CCNCc2ccc(N(C)C)cc2)C(C)C)cc1 (stereo not drawn)	-5.42
